The list is a sample of the results.
aSyn UTR act = Activators via SNCA 5'UTR binding, MLPCN; alpha-synuclein 5'UTR reporter, activators screen; activity score, % (tested at 7.5 µM), hits read low; 300,000 tested, 7.1% active; AID 1814; in the data active = activity score below about -60%
Numbers stand for hits; . = inactive.

SMILES | aSyn UTR act
COc1ccc2c(c1)CCc1c-2n[nH]c1C(=O)NCCC(C)C | -71.3
COc1ccc2cc(-c3cc(C(=O)O)c4ccccc4n3)ccc2c1 | .
CCOc1ccc(S(=O)(=O)N/N=C2/CC(c3ccccc3)Oc3ccccc32)cc1 (stereo not drawn) | -66
CCC(NC(=O)c1cc(COc2ccc(OC)cc2Cl)on1)c1ccncc1 (stereo not drawn) | -71
O=C1OC(c2ccc3c(c2)OCO3)N(C(=O)c2ccc(Cl)c(Cl)c2)c2ccccc21 (stereo not drawn) | -90.6
Cc1c(NC(=O)c2ccc(C(C)(C)C)cc2)cccc1[N+](=O)[O-] | -133
CCOC(=O)C1=C(C)NC2=C(C(=O)c3ccccc32)C1c1ccc([N+](=O)[O-])o1 (stereo not drawn) | -63
Oc1[nH]c2ccccc2c1N=Nc1ccccc1 | -123
CC1CCN(Cc2c(C(=O)N/N=C/c3cc(Br)ccc3O)nnn2-c2nonc2N)CC1 | .
O=C(Nc1ccc2ncccc2c1)Nc1ccc2ncccc2c1 | -179
Cc1ccc(NC(CC(=O)c2ccccc2)C(=O)O)cc1Cl (stereo not drawn) | -125
O=C(Nc1ccc(Cl)cc1)c1ccc(-c2ccccn2)s1 | -170
CCOC(=O)c1ccc(Nc2ncccc2[N+](=O)[O-])cc1 | -218
O=C(NNc1nc(-c2ccc(Cl)cc2)cs1)c1ccco1 | -73
Cc1ccc(C)c(OCC(=O)O/N=C(\N)c2ccccn2)c1 | -131
Cc1occc1-c1nc(-c2ccncc2)no1 | -77
CC1(C)CC(=O)c2sc(NC(=O)c3ccc4ncsc4c3)nc2C1 | -77
C=CCC1(CC=C)CCCN1C(=O)c1cc(COc2ccc(C)nc2)on1 | -78
C/C(=N\Nc1nc2ccccc2[nH]1)c1ccc(C)o1 | -236.6
Nc1nc(CSc2nc3ccccc3[nH]2)cs1 | -76.3
CC(C)(C)n1ncc2c(=O)n(CC(=O)NCc3ccccc3Cl)cnc21 | -90
O=c1oc2ccccc2nc1/C=C(O)/C=C/c1ccc(F)cc1 | -88
CC1CCCC(C)N1/N=C/C=C/c1ccccc1[N+](=O)[O-] (stereo not drawn) | -133
c1ccc(COc2ccc(OCCCn3cncn3)cc2)cc1 | -102
CC(=O)Nc1ccc2nc(-c3cccs3)[nH]c2c1 | -109.9
SMILES | aSyn UTR act
Cc1cccc(/C=N/NC(=O)Cc2cccs2)c1 | -74
CCc1ccc(C2CC(c3ccco3)=NN2S(C)(=O)=O)cc1 (stereo not drawn) | -89
O=C(/C=C/c1cccs1)Nc1nncs1 | -162
O=C(Nc1cccc(Cl)c1N1CCCC1)c1cc2ccccc2o1 | -74
O=C(N/N=C/C(Cl)=C/c1ccccc1)c1ccccn1 | -66.4
COc1ccc(/C=N/NC(=O)CCn2cnc(-c3ccccc3)c2-c2ccccc2)cc1 | .
O=C(Nc1ccccc1)N1CC=C(c2ccccc2)CC1 | -177
Cc1cccc(COc2ccc(/C=N/NC(=O)c3nnn(-c4nonc4N)c3CN3CCCCC3)cc2)c1 | -101
CCOC(=O)C(CC)(CC)C(=O)/C=C/c1ccc(Br)cc1 | -92
Cc1ccccc1OCCNC(=O)c1ccc2ccccc2n1 | -149
O=C(Cn1c(=O)sc2ccccc21)NCc1ccccn1 | -68.3
CN(C)c1ccc(/C=C/c2ccc3ccccc3n2)cc1 | .
O=C(COC(=O)CCN1C(=O)/C(=C\C=C\c2ccccc2)SC1=S)Nc1ccc(Br)cc1 | .
COc1ccc(C=Nc2cccc3c(=O)[nH][nH]c(=O)c23)c2ccccc12 | -67
Cc1nc(Nc2ccccc2)c2oc3ccc(Cl)cc3c2n1 | -93
c1cn2cc(-c3ccc4c(c3)OCO4)nc2s1 | -137.1
COC(=O)c1sc(NC(=O)COc2ccccc2)nc1C | -142
O=C(CSc1nc2ccccc2s1)Nc1ccc2c(c1)oc1ccccc12 | -80.2
O=C(Nc1nc(-c2ccccn2)cs1)C1CCCC1 | -97
Cc1ccc(/C=N/Nc2nncc(-c3ccccc3)n2)o1 | -99.1
CC(C)(C)c1cc(C(=O)NCc2cc(F)cc3c2OCOC3)n(Cc2ccccc2)n1 | -109
O=C(Nc1ccc(F)cc1)c1ccc(NC(=O)C2CCCO2)cc1 (stereo not drawn) | -128
Fc1ccc(-c2nnn(Cc3ccc(F)cc3Cl)n2)cc1 | -71
COc1ccc(Cl)cc1C(=O)Nc1nc2ccccc2[nH]1 | .
Cc1nc2ccc(NC(=O)NCCCO)cc2s1 | -64
SMILES | aSyn UTR act
CCN1/C(=C\C=C2\C(=O)N(C)C(=S)N2C)Sc2ccccc21 | -81
O=C(/C=C/c1ccc(Br)cc1)c1ccc(NC2=NCCCS2)cc1 | -99
Cc1ccc(OCC(=O)N/N=C/c2cn(Cc3ccccc3)c3ccccc23)cc1 | .
O=C(Nc1ccc(NC(=O)C2CCCCC2)nc1)c1ccco1 | -101
Cn1ncc([N+](=O)[O-])c1C(=O)Nc1ccc(C2CCCCC2)cc1 | -136
CC(=O)c1sc(N/N=C/c2cccc(O)c2)nc1C | -338
O=C(Nc1ccc2nc(-c3ccco3)c(-c3ccco3)nc2c1)NC1CC1 | -65
O=C(Nc1ccc(N2CCCCC2)cc1)c1cccnc1 | -149
O=C(Nc1ccc(/C=C/c2nc3ccccc3o2)cc1)c1c(F)cccc1F | -171.5
Cc1[nH]c2ccccc2c1N=Nc1ccccc1F | -122
COc1ccc(CNC(=O)C(C)Sc2nc3ccccc3c(=O)n2CCCN2CCOCC2)cc1 (stereo not drawn) | .
CCNC(=O)Nc1nc2ccccc2s1 | -97
O=C(C#Cc1ccccc1)c1ccco1 | -141
N#C/C(=C\c1ccncc1)c1nc2ccccc2[nH]1 | -77.2
C/[N+]([O-])=C/c1c(OCc2ccc(Cl)cc2Cl)ccc2ccccc12 | -72
CC(=O)NC(c1ccc(Cl)cc1Cl)c1ccc2cccnc2c1O (stereo not drawn) | .
CC(C)C(=O)Nc1cccc(-c2cnc3ccccc3n2)c1 | -115
O=[N+]([O-])c1ccccc1-c1nc(-c2ccc(Br)o2)no1 | -266
O=C(/C=C/c1ccccc1Cl)Nc1cccc(S(=O)(=O)NC2=NCCCCC2)c1 | -81.6
O=C(Nc1cccc2ccccc12)c1ccc([N+](=O)[O-])o1 | -178.8
COC(=O)C1CCN(C(=O)/C=C/c2ccccc2)CC1 | -135
CCc1ccc(S(=O)(=O)Nc2ccc(-c3nc4cccnc4s3)cc2)s1 | -98
O=C(OCc1ccccc1)c1cccc(-c2nnn(Cc3ccccc3)n2)c1 | -91
CCOc1ccc2nc(SCC)[nH]c2c1 | -118.2
Cc1ccc(COn2c(-c3ccc(Cl)cc3)nc3ccc([N+](=O)[O-])cc32)cc1 | -198
SMILES | aSyn UTR act
COc1ccc(Nc2cc(C)nc(N)n2)cc1 | -64
Nc1c2c(=O)oc(-c3ccccc3)cc2nn1-c1ccccc1 | -182
COc1cccc(/C=N/Nc2ccc([N+](=O)[O-])cc2)c1O | -150
CCC1(COC(=O)Nc2cccc(Cl)c2)COC1 | -93
COc1ccc2c(c1OC)C(=O)N1C(C(=O)O)Cc3c([nH]c4ccccc34)C21 (stereo not drawn) | -66
COc1ccc(/C(N)=N/OC(=O)c2ccc(C)c([N+](=O)[O-])c2)cc1OC | -126.0
CCOc1ccc(-c2cc(C(=O)N/N=C(\C)c3cccnc3)c3ccccc3n2)cc1 | -91.7
CN(C)CCNc1nc2sc3c(c2c(=O)n1CCc1ccccc1)CCCCC3 | -87.1
Clc1ccc(-c2ccc(/C=N/Nc3nncc(-c4ccccc4)n3)o2)cc1 | -75.3
Cc1ccc(Cn2nc(-c3ccccc3)nc2-c2ccccc2)cc1 | -154
Clc1ccc(CN=C2Nc3ccccc3CS2)cc1 | -181.7
CCCC(=O)NC(=S)Nc1ccc(C(C)=O)cc1 | -84
O=c1[nH]cccc1-c1nc2ccccc2[nH]1 | -131.7
Cc1cccc2c1OCC/C2=N\NC(=O)COc1ccccc1Cl | -79.1

From PubChem BioAssay
